Experimental data: PubChem BioAssay AID1021 (Emory University Molecular Libraries Screening Center, 2008)
Among all 220,000 compounds or so, about 2,100 (0.95%) were called active. Only a selection was taken, and actives are over-represented in it overall. Values without a mark were called inactive.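 The calls were made as follows: active = compounds that cut the binding signal by more than half at the single screening dose; inactive = the rest.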

biological target: Induced myeloid leukemia cell differentiation protein Mcl-1 (Homo sapiens) (UniProt Q07820); test: disruptors of Mcl-1 and Bid BH3 peptide – biochemical, TR-FRET, 1536-well, primary screen (AID 1021); settings: TR-FRET Mcl-1/Bid-Dy647 peptide binding, at 21.7 µM, hits give high values;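 also: His-tagged Mcl-1 with europium anti-His antibody binding Bid BH3 peptide; 0% = Mcl-1 plus peptide wells and 100% = peptide-only wells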
Sequence (Q07820 whole entry, looked up): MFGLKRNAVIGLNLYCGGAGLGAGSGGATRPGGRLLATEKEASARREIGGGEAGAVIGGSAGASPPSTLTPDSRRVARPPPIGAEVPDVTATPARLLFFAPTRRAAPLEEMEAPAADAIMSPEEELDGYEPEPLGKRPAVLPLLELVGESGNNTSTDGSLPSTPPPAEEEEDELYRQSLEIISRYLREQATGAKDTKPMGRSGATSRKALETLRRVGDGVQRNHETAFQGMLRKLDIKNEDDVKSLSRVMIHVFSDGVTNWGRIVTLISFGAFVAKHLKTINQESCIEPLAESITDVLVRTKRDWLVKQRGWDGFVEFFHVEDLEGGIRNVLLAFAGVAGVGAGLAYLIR

SMILES	inhibition
CC(=O)Cc1ccc(OC(C)C)cc1	29.9%
COc1ccc(-n2c(O)c(C(C)=Nc3ccc4c(c3)CCC4)c(=O)[nH]c2=O)cc1	-2.41%
O=C1NC(=O)N(c2ccccc2)C(=O)/C1=C/c1ccc([N+](=O)[O-])s1	-21.7%
CC1CCCCN1Cc1cccnc1 (stereo not given)	49.3%
CNC(=O)O/N=C(\N)Cc1csc2ccc(Cl)cc12	-11.9%
O=C(c1cc2nc(-c3ccccc3)cc(-c3ccccc3)n2n1)N1CCC2(CC1)OCCO2	12.9%
O=C1NC(=O)N(c2ccc(F)cc2)C(=O)/C1=C/c1ccc2c(c1)CCCN2Cc1ccccc1	74.2% (active)
O=c1c2ccccc2nc(/C=C/c2ccco2)n1-c1ccccc1O	-66%
CN1CCN(Cc2ccc(OC(F)(F)F)cc2)CC1	56.4% (active)
CCOc1ccc(CN(CCCl)CCCl)cc1C(=O)OC	63.2% (active)
O=C(Cc1ccccc1)N1CCN(C2CCCCCC2)CC1	17%
CC1=C2C(=O)C3C(CC=C4CC(OC5OC(O)C(O)C(O)C5CO)CCC43C)C2CCC12OC1CC(C)CNC1C2C (stereo not given)	-4.26%
COc1ccccc1CN1CCN(C(=O)Cc2ccccc2)CC1	68% (active)
CCc1nnc(NS(=O)(=O)c2ccc(N=Cc3c(O)n(-c4ccccc4)c(=O)[nH]c3=O)cc2)s1	-3.62%
O=C(O)COc1ccccc1/C=C1\C(=O)NC(=O)N(CCC2=CCCCC2)C1=O	2.6%
CN1CCN(Cc2ccccc2C(F)(F)F)CC1	-13%
Cc1cccc(N2C(=O)NC(=O)/C(=C\c3cnn(-c4ccccc4)c3)C2=O)c1	-15.1%
O=C(Cc1ccccc1[N+](=O)[O-])N1CCN(Cc2ccc3c(c2)OCO3)CC1	-23.7%
COc1ccc(C(=O)C2CCCN(Cc3ccc(C)s3)C2)cc1OC (stereo not given)	-15%
CCOP(=O)(OCC)C(NC(=O)NC)C(N)=O (stereo not given)	-3.96%
